Screen size: about 5,500 compounds; about 2,000 (36%) were called active. Roughly 18% stayed inconclusive and do not appear here. Cut-off read from the data, not from the text of the source: active = normalized growth mostly below about 0.91 (no sharp cut-off); inconclusive = no clear call, values can overlap the other calls; inactive = mostly above about 0.92. The list shows a part of the results.
Assay: chemical genetic growth profiling, strain panel (AID 1159580);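 note: tested at 20 µM; growth read once vehicle control cultures reached saturation at 30 °C; 1 = growth at the plate median or of vehicle wells; lower values mean less growth of the strain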
Conditions: S. cerevisiae deletion strains, growth OD

Measured: normalized growth

Cc1nc2c(OCc3ccccc3)cccn2c1CC#N
inactive: locus YAL040C, strain CLN3, active compounds read low 0.99 | locus YCL061C, strain MRC1 (second series), active compounds read low 0.996 | locus YDR363W, strain ESC2, active compounds read low 0.987 | locus YER002W, strain NOP16, active compounds read low 0.991 | locus YGR078C, strain PAC10, active compounds read low 0.996 | locus YMR263W, strain SAP30, active compounds read low 1 | locus YMR307W, strain GAS1, active compounds read low 0.974 | locus YNL153C, strain GIM3, active compounds read low 0.994 | locus YNL175C, strain NOP13, active compounds read low 0.991 | locus YNL197C, strain WHI3, active compounds read low 1 | locus YNL224C, strain SQS1, active compounds read low 0.995 | locus YNL322C, strain KRE1, active compounds read low 1.01 | locus YOR083W, strain WHI5 (second series), active compounds read low 0.97 | locus YPL241C, strain CIN2, active compounds read low 1

From PubChem BioAssay AID1159580 (chemical genetic matrix, 2015)
